In PubChem BioAssay (NCATS):
“And” between values parts separate entries of the source, which are not always exact repeats. Identical values can stand only once. Records with an inconclusive call do not appear. The source made the active and inactive calls. Calls come from the whole dose curve; as a rule, active = well fitted curve in the direction sought with a large enough effect; inconclusive = small, poorly fitted or top-dose-only effect, or another doubt; inactive = no such curve, though single readings can be large; an effect the other way counts as inactive or inconclusive.

How the values were obtained:
[1] = biological target: Cytochrome P450 3A7 (Homo sapiens) (UniProt P24462); test: Cytochrome P450 family 3 subfamily A member 7 (CYP3A7) small molecule antagonists: luciferase biochemical qHTS assay (AID 1963596); note: % is set by controls: 0 for no effect and ±100 for the full control effect; nearly all actives have a fitted effect of over 40% in size
How it was run: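 Enzyme-substrate mix + cpd (DMSO), 10 min RT; + NADPH regen system, 1 h RT; + luciferin detection reagent, 20 min RT; luminescence read. Proluciferin substrate, P450-Glo format, 1536-well qHTS.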

[2] = Viability qHTS for spleen associated tyrosine kinase inhibitor (SYKi) drug resistant MV4-11 cells (AID 1963824); note: nearly all actives have a fitted effect of over 35% in size; note: potency is the fitted concentration of half-maximal effect
How it was run: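 SYK inhibitor-resistant MV4-11 AML cells, 500 per well, added to predispensed compounds and incubated 72 hr at 37 C, 5% CO2. Viability measured by CellTiter-Glo luminescence after 10 min at room temperature.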

[3] = Quantitative highthroughput screen to assess conditional lethalithy of NOMO1 cells grown in RPMI1640 with untreated serum (RPMI+s) (AID 1963876);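 note: 100% = DMSO wells and 0% = empty wells without cells; nearly all actives have a fitted effect of over 35% in size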
How it was run: (§1)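 Each medium arm—HPLM with 10% dialyzed FBS, or RPMI1640 with 5 mM glucose and 10% untreated or dialyzed FBS—was screened against an 11-point, 3-fold compound titration for 48 h at 37 °C, with CellTiter-Glo luminescence as endpoint.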

[4] = Quantitative highthroughput screen to assess conditional lethalithy of NOMO1 cells grown in RPMI1640 with dialyzed fetal bovine serum (RPMI+ds) (AID 1963877);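 note: series mostly up to about 46 µM; 100% = DMSO control wells and 0% = empty wells; nearly all actives have a fitted effect of over 30% in size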
How it was run: as §1

[5] = Quantitative highthroughput screen to assess conditional lethalithy of NOMO1 cells grown in Human Plasma-Like Medium with dialyzed fetal bovine serum (HPLM+ds) (AID 1963878);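 note: 100% = DMSO wells and 0% = empty wells on each plate; nearly all actives have a fitted effect of over 35% in size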
How it was run: as §1

[6] = Quantitative highthroughput screen to assess conditional lethalithy of P12 Ichikawa cells grown in Human Plasma-Like Medium with dialyzed fetal bovine serum (HPLM+ds) (AID 1963879); conditions: Potency: viability; note: series mostly up to about 46 µM; nearly all actives have a fitted effect of over 35% in size
How it was run: as §1

[7] = Quantitative highthroughput screen to assess conditional lethalithy of P12 Ichikawa cells grown in RPMI1640 with dialyzed fetal bovine serum (RPMI+ds) (AID 1963880); conditions: Potency: P12-Ichikawa viability
How it was run: as §1

[8] = Quantitative highthroughput screen to assess conditional lethalithy of P12 Ichikawa cells grown in RPMI1640 with untreated serum (RPMI+s) (AID 1963881); conditions: Potency: viability
How it was run: as §1

[9] = Quantitative highthroughput screen to assess conditional lethalithy of SEM cells grown in Human Plasma-Like Medium with dialyzed fetal bovine serum (HPLM+ds) (AID 1963882)
How it was run: as §1

[10] = Quantitative highthroughput screen to assess conditional lethalithy of SEM cells grown in RPMI1640 with unreated serum (RPMI+s) (AID 1963883)
How it was run: as §1

[11] = Quantitative highthroughput screen to assess conditional lethalithy of SEM cells grown in RPMI1640 with dialyzed fetal bovine serum (RPMI+ds) (AID 1963884)
How it was run: as §1

[12] = Cellular viability qHTS for adrenocortical cancer (ACC) cell line NCI-H295R (AID 1963990); note: nearly all actives have a fitted effect of over 60% in size; note: potency is the fitted concentration of half-maximal effect
How it was run: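 Luminescent ATP read-out (CellTiter-Glo, 20 min RT) after 48 h drug exposure of NCI-H295R cells; a titration up to 46 uM final. Data normalized to doxorubicin (100% inhibition) and DMSO (0%); 4-parameter fit gives IC50, max response.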

[13] = Cellular viability qHTS for adrenocortical cancer (ACC) cell line SW-13 (AID 1963989); conditions: SW-13 ACC cells viability, CellTiter-Glo, 48 h; activity (max response): stronger effect = lower value; note: nearly all actives have a fitted effect of over 65% in size; note: potency is the fitted concentration of half-maximal effect;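 for activity (max response): cells grown in serum-free medium with ITS supplement; % is set by controls: 0 for no effect and ±100 for the full control effect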
How it was run: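 SW-13 cells in ITS-supplemented serum-free DMEM were plated overnight, then exposed for 48 h at 37C to compound titrations (up to 46 uM final). Viability was read by CellTiter-Glo luminescence; four-parameter logistic fits gave IC50 and efficacy.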

Chain of Cytochrome P450 3A7 (Homo sapiens) (P24462 whole entry, looked up): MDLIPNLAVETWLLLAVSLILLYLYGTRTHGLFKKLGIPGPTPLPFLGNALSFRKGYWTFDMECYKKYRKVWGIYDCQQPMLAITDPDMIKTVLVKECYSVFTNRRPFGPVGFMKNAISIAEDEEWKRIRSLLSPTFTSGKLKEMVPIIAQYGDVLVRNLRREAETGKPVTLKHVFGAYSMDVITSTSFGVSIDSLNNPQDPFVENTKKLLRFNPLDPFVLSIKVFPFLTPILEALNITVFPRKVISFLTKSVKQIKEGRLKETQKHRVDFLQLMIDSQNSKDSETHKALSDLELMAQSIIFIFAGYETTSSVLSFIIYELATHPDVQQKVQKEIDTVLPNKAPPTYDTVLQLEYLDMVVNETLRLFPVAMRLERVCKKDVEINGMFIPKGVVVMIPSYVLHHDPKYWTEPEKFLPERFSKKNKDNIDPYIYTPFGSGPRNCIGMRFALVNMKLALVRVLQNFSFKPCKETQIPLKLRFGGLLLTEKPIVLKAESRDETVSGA

CC1COc2c(N3CCN(C)CC3)c(F)cc3c(=O)c(C(=O)O)cn1c23 (centres undefined)
active: Potency [2] 8.41 µM
inactive: Potency [1] | Potency [3] | Potency [4] | Potency [5] | Potency [6] | Potency [7] | Potency [8] | Potency [9] | Potency [10] | Potency [11] | Potency [12]

CCc1nc(-c2cccc(C)c2)c(-c2ccnc(NC(=O)c3ccccc3)c2)s1
inactive: Potency [1] | Potency [3] | Potency [4] | Potency [9]
active: Potency [2] 20.6 µM | Potency [13] 25.1 µM | Potency [12] 28.2 µM

Cc1oc(=O)oc1CN1CCN(c2cc3c(cc2F)c(=O)c(C(=O)O)c2n3C(C)S2)CC1 (centres undefined)
active: Potency [2] 18.6 µM
inactive: Potency [1] | Potency [3] | Potency [4] | Potency [6] | Potency [7] | Potency [8] | activity (max response) [13] 4.83% and 4.68% | Potency [12]

C[C@@H]1CN(c2c(F)c(N)c3c(=O)c(C(=O)O)cn(C4CC4)c3c2F)C[C@H](C)N1
inactive: Potency [1] | Potency [2] | Potency [3] | Potency [4] | activity (max response) [13] -1.88% | Potency [12]

CN=C(N)NC(=O)Nc1c(C)cccc1C
inactive: Potency [1] | Potency [2] | activity (max response) [13] -3.82%

O=C(O)Cc1sc(-c2ccccc2)nc1-c1ccc(Cl)cc1
inactive: Potency [1] | Potency [2] | activity (max response) [13] 0.388% | Potency [12]

CCN1CCN(C(=O)N[C@@H](C(=O)N[C@@H]2C(=O)N3[C@@H]2SC(C)(C)[C@H]3C(=O)O)c2ccccc2)C(=O)C1=O
inactive: Potency [1] | Potency [2] | activity (max response) [13] 12.1% | Potency [12]

CCN1CCN(Cc2ccc(NC(=O)c3ccc(C)c(NC(=O)c4cncc(-c5cccs5)c4)c3)cc2C(F)(F)F)CC1
inactive: Potency [1]
active: Potency [2] 14.6 nM and 26.3 nM | Potency [13] 2 µM | Potency [12] 2.51 µM
